PAD4 inh: human PAD4 inhibitors, primary screen, biochemical, fluorescence polarization, 1536-well format; Protein-arginine deiminase type-4 (Homo sapiens), Q9UM07; recombinant PAD4, RCA probe fluorescence polarization; inhibition, % at 6.36 µM; actives 0.41% (n = 330,000); AID 485272, 2010;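 active = percent inhibition above a cutoff equal to the mean of all tested compounds plus 3 SD, cut at about 15% in these data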;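 note: 0% = PAD4 with RCA probe and DMSO and 100% = probe without PAD4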
PME-1 inh: PME-1 inhibitors via competitive probe labeling, primary screen, biochemical, fluorescence polarization, FP-Rh probe, HTS | inhibition, % at 5.9 µM | recombinant PME-1 | Protein phosphatase methylesterase 1 (Homo sapiens), Q9Y570 | AID 2130, 2009 | actives 0.53% (n = 320,000);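 active = inhibition above the campaign mean of all compounds plus 3 SD, cut at about 26% in these data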;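 note: competitive labeling of PME-1 active site by serine hydrolase directed probe; 0% = PME-1 with DMSO and 100% = wells lacking PME-1 enzyme; inhibitors block probe labeling so polarization falls and inhibition rises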
Target sequence (Q9Y570 whole entry, looked up): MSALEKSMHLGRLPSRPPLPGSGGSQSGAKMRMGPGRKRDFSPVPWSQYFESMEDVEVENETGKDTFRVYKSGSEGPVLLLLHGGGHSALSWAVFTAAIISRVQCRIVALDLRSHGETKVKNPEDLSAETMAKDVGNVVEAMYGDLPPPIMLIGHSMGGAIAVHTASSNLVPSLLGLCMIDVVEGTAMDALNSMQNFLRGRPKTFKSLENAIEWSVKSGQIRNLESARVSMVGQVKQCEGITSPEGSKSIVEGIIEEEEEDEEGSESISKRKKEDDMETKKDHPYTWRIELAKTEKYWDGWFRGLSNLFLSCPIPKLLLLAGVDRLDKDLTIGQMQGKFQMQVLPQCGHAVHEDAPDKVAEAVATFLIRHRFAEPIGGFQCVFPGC
LYPLA1 inh: LYPLA1 inhibitors, primary screen, counter-screen for PME1 inhibitor project, biochemical, fluorescence polarization, FP-Rh probe ABPP. actives 0.16% (n = 320,000). recombinant LYPLA1. inhibition, % at 5.9 µM;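 active = inhibition above the mean of all tested compounds plus 3 SD, set per campaign, cut at about 14% in these data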;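 note: inhibitors block serine hydrolase probe labeling of LYPLA1 so polarization falls; 0% = enzyme with DMSO and 100% = wells lacking LYPLA1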
Fam108B inh: mouse Fam108B serine hydrolase inhibitors, primary screen, counter-screen for RBBP9 inhibitor project, biochemical, fluorescence polarization; recombinant Fam108B, FP-Rh probe fluorescence polarization; AID 1947, 2009; actives 0.33% (n = 300,000); inhibition, % at 9.51 µM;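 active = inhibition above the screen mean inhibition plus 3 SD, computed separately per campaign, cut at about 18% in these data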;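 note: inhibitors lower polarization as less probe binds the enzyme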
GSTO1 inh: inhibitors of recombinant GSTO1, primary screen, counter-screen for RBBP9 inhibitor project, biochemical, fluorescence polarization; actives 1.1% (n = 300,000); Glutathione S-transferase omega-1 (Homo sapiens), P78417; activity-based probe fluorescence polarization; inhibition, % at 5.96 µM;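 active = inhibition above the campaign mean inhibition plus 3 SD, cut at about 35% in these data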;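 note: 0% = GSTO1-1 with DMSO and 100% = wells lacking GSTO1-1 enzyme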
Target sequence (P78417 whole entry, looked up): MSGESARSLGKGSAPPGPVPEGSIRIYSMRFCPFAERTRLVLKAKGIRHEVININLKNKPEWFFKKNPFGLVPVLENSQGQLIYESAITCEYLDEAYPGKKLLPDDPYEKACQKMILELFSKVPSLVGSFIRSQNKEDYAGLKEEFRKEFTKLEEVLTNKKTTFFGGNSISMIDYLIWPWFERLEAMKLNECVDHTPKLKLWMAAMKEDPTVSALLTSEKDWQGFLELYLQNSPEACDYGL
LYPLA2 inh: LYPLA2 inhibitors, primary screen, counter-screen for PME1 inhibitor project, biochemical, fluorescence polarization, FP-Rh probe ABPP. Acyl-protein thioesterase 2 (Homo sapiens), O95372. recombinant LYPLA2. inhibition, % at 5.9 µM. actives 0.38% (n = 320,000). AID 2177, 2009;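 active = inhibition above the screen-wide mean plus 3 SD, limit set per campaign, cut at about 26% in these data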;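 note: 0% = LYPLA2 with DMSO and 100% = wells lacking LYPLA2 enzyme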
* = called active by the depositor. The list is not random: actives were taken first. Their share in the collection is about 1.8%.

Screening CCN(CC)c1ccc(/C=N/NC(=O)Cc2nnc(NC(=O)Nc3ccccc3)s2)cc1 returned PAD4 inh -11, PME-1 inh 37*, LYPLA1 inh -25, Fam108B inh 47*, GSTO1 inh -11 and LYPLA2 inh -14.
COCC(=O)N1CCC(Oc2ccc(C(=O)NCc3cc(C(C)C)no3)cc2)CC1 was read as PAD4 inh -5, PME-1 inh -9, LYPLA1 inh -4, Fam108B inh -2, GSTO1 inh 2 and LYPLA2 inh -6.
Nc1c(N=Nc2ccccc2F)c(=O)[nH]n1-c1ccccc1 was read as PAD4 inh 6, PME-1 inh 36*, LYPLA1 inh -1, Fam108B inh 10, GSTO1 inh 2 and LYPLA2 inh 1.
COc1ccc(S(=O)(=O)CCC(=O)N2CCN(c3ccc(C(C)=O)cc3)CC2)cc1 was read as PAD4 inh 3, PME-1 inh 7, LYPLA1 inh 0, Fam108B inh 0, GSTO1 inh -2 and LYPLA2 inh 19.
O=[N+]([O-])c1cc(CN2CCCC2)c2cccnc2c1O was read as PAD4 inh -24, PME-1 inh -14, LYPLA1 inh -5, Fam108B inh 7, GSTO1 inh 47* and LYPLA2 inh -2.
For O=C(NCCCN1CCOCC1)c1coc2ccccc2c1=O the results were PAD4 inh 0, PME-1 inh 0, LYPLA1 inh -4, Fam108B inh 6, GSTO1 inh 35* and LYPLA2 inh -4.
Cc1ccc(NC(=O)COc2cccc(/C=C3\SC(=S)N(CCC(=O)O)C3=O)c2)cc1Cl was read as PAD4 inh -10, PME-1 inh 32*, LYPLA1 inh -3, Fam108B inh -5, GSTO1 inh -30 and LYPLA2 inh 9.
Screening Oc1cc(Br)ccc1C=Nc1ccc(N2CCCCC2)cc1 returned PAD4 inh 10, PME-1 inh 0, LYPLA1 inh 5, Fam108B inh -1, GSTO1 inh 53* and LYPLA2 inh 9.
For O=C(C(Cl)Cl)N1CCN(Cc2ccccc2)CC1 the results were PAD4 inh -4, PME-1 inh -6, LYPLA1 inh 0, Fam108B inh -3, GSTO1 inh 35* and LYPLA2 inh 2.
For NC(=NCCc1ccccc1)NC(=O)c1cc(Cl)ccc1O the results were PAD4 inh 0, PME-1 inh 2, LYPLA1 inh 0, Fam108B inh 1, GSTO1 inh 5 and LYPLA2 inh -2.
CCN(CC)S(=O)(=O)c1cccc(NC(=O)CCNC(=O)NC23CC4CC(CC(C4)C2)C3)c1 was read as PAD4 inh 2, PME-1 inh -8, LYPLA1 inh -6, Fam108B inh -3, GSTO1 inh -2 and LYPLA2 inh -9.
Screening COCc1cc(=O)n2[nH]c(C)cc2n1 returned PAD4 inh 1, PME-1 inh -4, LYPLA1 inh 0, Fam108B inh -4, GSTO1 inh 3 and LYPLA2 inh 3.
`CCOCCc1nn2c(=O)cc(CSCC(=O)Nc3cc(C)cc(C)c3)nc2s1` gave PAD4 inh -4, PME-1 inh -6, LYPLA1 inh 0, Fam108B inh -3, GSTO1 inh 3 and LYPLA2 inh 3.
`COc1ccc(S(=O)(=O)N2CCCN(CC(=O)Nc3ccc(OC)c(Cl)c3)CC2)cc1` gave PAD4 inh 2, PME-1 inh -2, LYPLA1 inh -2, Fam108B inh 1, GSTO1 inh 36* and LYPLA2 inh -2.
`Cc1ccc(S(=O)(=O)CCC(=O)OCCOc2cccc(Br)c2)cc1` gave PAD4 inh -2, PME-1 inh 1, LYPLA1 inh 0 and LYPLA2 inh 3.
Screening O=C(NCCN1CCCC1)c1ccccc1Cl returned PAD4 inh 3, PME-1 inh 5, LYPLA1 inh -3, Fam108B inh 2, GSTO1 inh 2 and LYPLA2 inh 4.
OCCNC(=S)Nc1ccc(Cl)c(Cl)c1 was read as PAD4 inh 2, PME-1 inh -6, LYPLA1 inh -2, Fam108B inh 1, GSTO1 inh 4 and LYPLA2 inh 2.
`C=C(C)COc1ccc(-c2[nH]ncc2-c2ccc(OC)c(OC)c2)c(O)c1` gave PAD4 inh 0, PME-1 inh 29*, LYPLA1 inh 0, Fam108B inh 5, GSTO1 inh -1 and LYPLA2 inh 8.
O=C(CCSc1ccc(Cl)cc1)c1ccco1 was read as PAD4 inh 2, PME-1 inh 0, LYPLA1 inh 0, Fam108B inh -4, GSTO1 inh -4 and LYPLA2 inh 1.
`O=C1NC(=O)/C(=C\c2ccc(O)cc2O)S1` gave PAD4 inh 1, PME-1 inh -6, LYPLA1 inh -7, Fam108B inh -2, GSTO1 inh 63* and LYPLA2 inh -3.
For O=C(COc1ccc2ccccc2c1)Nc1cccc(C(=O)Nc2ccccc2C(=O)O)c1 the results were PAD4 inh -8, PME-1 inh -80, LYPLA1 inh -20, Fam108B inh -20, GSTO1 inh -76 and LYPLA2 inh -31.
`CC(=O)Nc1ccc(N/C=C/C(=O)c2ccco2)cc1` gave PAD4 inh -4, PME-1 inh 5, LYPLA1 inh 1, Fam108B inh 0, GSTO1 inh 2 and LYPLA2 inh -1.
For Cc1ccc(C)n1Cc1ccc(C(=O)O)cc1 the results were PAD4 inh 7, PME-1 inh -18, LYPLA1 inh -8, Fam108B inh 37*, GSTO1 inh 59* and LYPLA2 inh -7.
CNC(=S)N/N=C/c1c(Cl)cccc1Cl was read as PAD4 inh 1, PME-1 inh -2, LYPLA1 inh -3, Fam108B inh -2, GSTO1 inh 6 and LYPLA2 inh 1.
For CC12CCC(c3c(C(=O)O)nn(-c4ccc(F)cc4)c31)C2(C)C (configuration not stated) the results were PAD4 inh -3, PME-1 inh -3, LYPLA1 inh -7, Fam108B inh -4, GSTO1 inh 8 and LYPLA2 inh -1.
`Cc1cccc(C)c1NC(=O)CN1C(=O)S/C(=C\c2cccn2-c2cccc(C(=O)O)c2)C1=O` gave PAD4 inh -2, PME-1 inh -2, LYPLA1 inh 2, Fam108B inh -1, GSTO1 inh 17 and LYPLA2 inh 4.
